{"source": "PubChem BioAssay (Tox21)", "note": "Inconclusive results are not listed. Calls of active or inactive are those of the source. Calls follow the shape of the dose curve; as a rule, active = well fitted activation curve with a large enough effect in the signal ratio in the repeat runs, with a control signal flat (not every such curve was filed as active); inconclusive = weak or mixed curves, or effect the other way; inactive = no such curve, though single readings can be large or run the other way; the % refers to the signal ratio. % is scaled to controls: 0 for no effect and ±100 for the full control effect; potency is read from the fitted curve at half-maximal effect.", "data": [{"molecular_target": "Androgen receptor (Homo sapiens) (UniProt P10275)", "sequence (P10275 whole entry, looked up)": "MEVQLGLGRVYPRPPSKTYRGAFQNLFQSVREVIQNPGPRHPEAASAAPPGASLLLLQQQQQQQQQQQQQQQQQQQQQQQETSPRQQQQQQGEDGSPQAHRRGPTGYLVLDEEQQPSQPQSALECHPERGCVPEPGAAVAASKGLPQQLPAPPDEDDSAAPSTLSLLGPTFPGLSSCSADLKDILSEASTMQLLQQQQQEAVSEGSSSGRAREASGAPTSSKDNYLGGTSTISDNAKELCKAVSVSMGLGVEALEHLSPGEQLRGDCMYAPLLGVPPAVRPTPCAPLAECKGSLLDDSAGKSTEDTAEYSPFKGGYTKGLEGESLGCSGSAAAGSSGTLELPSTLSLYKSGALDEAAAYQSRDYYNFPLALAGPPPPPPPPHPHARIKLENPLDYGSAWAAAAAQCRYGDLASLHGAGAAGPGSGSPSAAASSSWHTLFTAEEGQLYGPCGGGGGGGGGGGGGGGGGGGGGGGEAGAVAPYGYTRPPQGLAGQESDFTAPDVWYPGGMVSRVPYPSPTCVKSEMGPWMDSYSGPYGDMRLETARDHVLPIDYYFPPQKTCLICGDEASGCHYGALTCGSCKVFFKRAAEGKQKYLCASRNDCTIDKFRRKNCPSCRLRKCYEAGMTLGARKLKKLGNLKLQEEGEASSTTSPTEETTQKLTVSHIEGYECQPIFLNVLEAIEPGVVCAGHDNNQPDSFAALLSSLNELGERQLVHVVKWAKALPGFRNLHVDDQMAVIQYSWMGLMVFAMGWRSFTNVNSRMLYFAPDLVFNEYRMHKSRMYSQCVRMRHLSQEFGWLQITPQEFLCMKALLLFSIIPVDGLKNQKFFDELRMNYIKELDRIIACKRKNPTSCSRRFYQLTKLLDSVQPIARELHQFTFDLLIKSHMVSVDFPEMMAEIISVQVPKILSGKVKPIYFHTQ", "experiment": "qHTS assay to identify small molecule agonists of the androgen receptor (AR) signaling pathway (AID 743036)", "settings": "HEK293 AR-UAS-bla GripTite, beta-lactamase FRET ratio, 16 h; series mostly up to 62.4 µM; activation: at the top concentration", "text": "U.S. Tox21 Program National Center for Advancing Translational Sciences [NCATS] NIH Chemical Genomics Center [NCGC] U.S. Environmental Protection Agency [EPA] National Institutes of Environmental Health Sciences [NIEHS] National Toxicology Program [NTP] U.S. Food and Drug Administration [FDA] Tox21 Assay Overview: Androgen receptor (AR), a nuclear hormone receptor, plays a critical role in AR-dependent prostate cancer and other androgen related diseases. Endocrine disrupting chemicals (EDCs) and their interactions with steroid hormone receptors like AR may cause disruption of normal endocrine function as well as interfere with metabolic homeostasis, reproduction, developmental and behavioral functions. To identify the compounds that activate AR signaling, GeneBLAzer AR-UAS-bla-GripTite cell line (Invitrogen, Carlsbad, CA, USA) containing a beta-lactamase reporter gene under the control of an Upstream Activator Sequence (UAS) stably integrated into HEK293 cells was used to screen the Tox21 10K compound library.\nTox21 Assay Protocol Summary: AR-bla cells were dispensed at 2,000 cells/6 uL/well of assay medium into black wall/clear-bottom 1536-well plates using a Multidrop Combi (ThermoFisher Scientific, Waltham, MA) dispenser. After the assay plates were incubated at 37C and 5% CO2 for 4 h, 23 nL of compounds dissolved in DMSO, positive controls or DMSO only was transferred to the assay plate by a Pintool station (Kalypsys, San Diego, CA). The plates were incubated at 37C and 5% CO2 for 16 h. Then 1 uL of LiveBLAzerTM B/G FRET substrate was added using a Bioraptr Flying Reagent Dispenser (FRD) workstation (Beckman Coulter, Indianapolis, IN, USA). The plates were incubated at room temperature for 2 h, and fluorescence intensity was measured by an Envision plate reader (PerkinElmer, Shelton, CT).", "values": [{"smiles": "FC(Cl)(Cl)Cl", "Potency": "12.3 µM (active)"}, {"smiles": "CCC(C)(C)C(=O)OC1=C(c2ccc(Cl)cc2Cl)C(=O)OC12CCCCC2", "activation": "15.4% (inactive)"}, {"smiles": "CCCSP(=O)(OCC)SCCC", "activation": "17% [at 79.1 µM] (inactive)"}, {"smiles": "CC(=O)O[C@H]1CC[C@@]2(C)C(=CC[C@@H]3[C@@H]2CC[C@]2(C)C(=O)CC[C@@H]32)C1", "Potency": "inactive"}, {"smiles": "CC[C@H]1C[C@@H]2C[C@H]3c4[nH]c5ccc(OC)cc5c4CCN(C2)[C@@H]13", "activation": "-3.94% (inactive)"}, {"smiles": "C[C@]12Cc3nonc3C[C@@H]1CC[C@@H]1[C@@H]2CC[C@@]2(C)[C@H]1CC[C@]2(C)O", "Potency": "0.0038 µM (active)"}, {"smiles": "CCCCCCCCc1ccc(O)cc1", "activation": "15.3% [at 79.1 µM] (inactive)"}, {"smiles": "CNC(C)Cc1ccc2c(c1)OCO2", "note": "(stereo not given)", "activation": "4.69% [at 79.1 µM] (inactive)"}, {"smiles": "O=C(CCl)Nc1ccccc1", "activation": "12.2% (inactive)"}, {"smiles": "Nc1ccccc1C(=O)Oc1ccc2ccccc2c1", "activation": "-9.04% (inactive)"}, {"smiles": "CN(C)CCc1c[nH]c2ccc(O)cc12", "activation": "-0.554% (inactive)"}, {"smiles": "CCOc1cc(C(C)(C)C)ccc1C1COC(c2c(F)cccc2F)=N1", "note": "(stereo not given)", "activation": "2.74% (inactive)"}, {"smiles": "ClC1=C(Cl)C2(Cl)C3C(Cl)C(Cl)CC3C1(Cl)C2(Cl)Cl", "note": "(stereo not given)", "activation": "14% (inactive)"}, {"smiles": "Oc1c(Br)c(Br)c(Br)c(Br)c1Br", "activation": "-11.6% [at 79.1 µM] (inactive)"}, {"smiles": "COc1cccc(C(=O)CCN[C@@H](C)[C@H](O)c2ccccc2)c1", "activation": "5.88% (inactive)"}, {"smiles": "O=c1oc2ccccc2c(O)c1Cc1c(O)c2ccccc2oc1=O", "activation": "-1.93% [at 29.2 µM] (inactive)"}, {"smiles": "COc1ccc(/C(=C/C(=O)N2CCOCC2)c2ccc(Cl)cc2)cc1OC", "activation": "2.48% (inactive)"}, {"smiles": "O=C1c2ccccc2C(=O)C1C(=O)C(c1ccccc1)c1ccc(Cl)cc1", "note": "(stereo not given)", "activation": "3.74% (inactive)"}, {"smiles": "CC(C)(C)OO", "activation": "-0.844% (inactive)"}, {"smiles": "CCN(CC)c1c([N+](=O)[O-])cc(C(F)(F)F)c(N)c1[N+](=O)[O-]", "activation": "16.3% (inactive)"}]}]}
